# Only some compounds are listed: those with a hit (about 5.7% of all), similar ones and a draw of the others.
# DAX1 inh-1 – DAX1 (NR0B1) inhibitors, primary screen, cell-based, HEK293, Gal4-DAX1, luciferase luminescence; Nuclear receptor subfamily 0 group B member 1 (Homo sapiens), P51843; HEK293 Gal4-DAX1 luciferase reporter; inhibition, % at 6.75 µM; 340,000 compounds, 0.99% hits; AID 504766, 2011;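 active = inhibition above the mean over all tested compounds plus 3 SD, cut at about 4.2% in these data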;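 also: inhibition shows as a rise in luminescence from relieved DAX1 repression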
# Target sequence (P51843 207-470 limits assumed): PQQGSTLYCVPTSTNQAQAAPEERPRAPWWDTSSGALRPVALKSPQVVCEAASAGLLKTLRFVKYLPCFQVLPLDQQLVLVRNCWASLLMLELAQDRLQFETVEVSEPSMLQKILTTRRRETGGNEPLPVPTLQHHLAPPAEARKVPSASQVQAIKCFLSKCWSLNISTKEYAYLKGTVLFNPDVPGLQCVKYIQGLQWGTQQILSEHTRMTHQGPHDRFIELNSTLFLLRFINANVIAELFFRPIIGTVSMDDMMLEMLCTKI
# hcDAF12 agonist – H. contortus DAF-12 nuclear receptor activators, primary screen, cell-based, luminescence, HEK293, lit1-tk-luc reporter | HEK293 hcDAF-12 lit1-tk-luc reporter; 0% DMSO, 100% Δ7-dafachronic acid | activation, % at 6.8 µM | 370,000 compounds, 1.4% hits;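 active = activation above the mean of all tested compounds plus 3 SD, cut at about 5.5% in these data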
# hgDAF12 agonist – H. glycines DAF-12 receptor agonists, primary screen, cell-based, luminescence, HEK293, GAL4 fusion, UAS-luciferase; 370,000 compounds, 1.8% hits; HEK293 GAL4-hgDAF12 UAS-luciferase reporter, agonist luminescence; normalized to butyrate control; AID 687014, 2013; activation, % at 6.8 µM;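 active = activation above a cutoff set at the mean of all screened compounds plus 3 SD, cut at about 10% in these data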
# AHR activator – AHR activators, primary screen, cell-based, luminescence, luciferase reporter, human | Aryl hydrocarbon receptor (Homo sapiens), P35869 | AHR-responsive luciferase reporter cells | activation, % at 5 µM | 320,000 compounds, 2.5% hits; in the data active = activation above about 47%
# DAX1 inh-2 – DAX1 (NR0B1) inhibitors on StAR promoter, primary screen, cell-based, luminescence, SF-1 (NR5A1), full-length DAX-1; HEK293T StAR-luciferase reporter, SF-1/DAX-1 repression relief; inhibition, % at 6.8 µM; 370,000 compounds, 1.1% hits; AID 652010, 2013;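 active = inhibition above the mean over all tested compounds plus 3 SD, cut at about 3.6% in these data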;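 also: higher inhibition means more luminescence from relief of DAX-1 repression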
# ssDAF12 agonist – S. stercoralis DAF-12 nuclear receptor activators, primary screen, cell-based, luminescence, HEK293, GRIP1 co-expression, lit1-tk-luc; Nuclear hormone receptor DAF-12 (Strongyloides stercoralis); HEK293 ssDAF-12/GRIP1 lit1-tk-luc reporter; % of 3 µM dafachronic acid response; activation, % at 6.8 µM; 370,000 compounds, 1% hits;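 active = activation above the mean over all tested compounds plus 3 SD, cut at about 0.9% in these data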
# DAX1 inh confirm – DAX1 (NR0B1) inhibitors relieving SF-1 repression, confirmation, cell-based, luminescence, HEK293T, full-length DAX-1, SF-1 activated StAR promoter; HEK293T StAR-promoter luciferase reporter, SF-1/DAX-1 repression; shares compounds with DAX1 inh-2; 2,400 compounds, 87% hits; AID 652134, 2013; inhibition, % at 6.8 µM;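 active = inhibition above the average of every tested compound plus 3 SD, cut at about 3.8% in these data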
# SF1 AF2mut Luc – StAR reporter signal changes without DAX1, counter-screen for DAX1 inhibitor project, cell-based, luminescence, AF-2 mutant SF-1, transactivation; shares compounds with DAX1 inh-2; HEK293 StAR-luciferase, SF-1 AF2 mutant; inhibition, % at 6.8 µM; 2,400 compounds, 78% hits; AID 652136, 2013;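 active = inhibition above the mean of all tested compounds plus 3 SD, cut at about 3% in these data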
# LXR ag – LXR agonists, Gal4 luciferase reporter, confirmation, counter-screen for hcDAF-12 agonist project, cell-based, luminescence, HEK293, H. contortus campaign; AID 743027, 2013; 3,400 tested, under 10 active; activation, % at 6.8 µM; shares compounds with hcDAF12 agonist; HEK293 Gal4-LXR tk-luc reporter, 24 h; normalized: DMSO 0%, positive control 100%;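 active = mean percent activation of the reporter above a cutoff set as the average over tested compounds plus their standard deviation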
# hcDAF12 conf – H. contortus DAF-12 receptor agonists, confirmation, cell-based, luminescence, HEK293, lit1-tk-luc, triplicate. 3,400 compounds, 61% hits. activation, % at 6.8 µM. HEK293 hcDAF-12 lit1-tk-luc reporter; % of Δ7-dafachronic acid response. shares compounds with hcDAF12 agonist;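 active = mean activation across triplicate tests above the threshold derived from the earlier primary screen, cut at about 5.5% in these data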
# hgDAF12 ag – H. glycines DAF-12 receptor agonists, confirmation, cell-based, luminescence, HEK293, GAL4-LBD fusion | 3,300 compounds, 80% hits | HEK293 GAL4-hgDAF12 luciferase reporter, agonist mode; percent of butyrate response | shares compounds with hgDAF12 agonist | activation, % at 6.8 µM;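 active = mean activation over triplicate wells above the hit cutoff derived from the earlier primary screen, cut at about 11% in these data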
# LXRb DAF12 ctr – LXR agonists, Gal4 luciferase reporter, confirmation, counter-screen for hgDAF-12 agonist project, cell-based, luminescence, HEK293, H. glycines campaign | AID 743051, 2013 | 3,300 tested, under 10 active | 24 h | activation, % at 6.8 µM | shares compounds with hgDAF12 agonist;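 active = mean activation of the triplicate above a set limit carried over from the primary screen, none filed active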
# Numbers stand for hits; – = inactive; · = no result shown.
SMILES,DAX1 inh-1,hcDAF12 agonist,hgDAF12 agonist,AHR activator,DAX1 inh-2,ssDAF12 agonist,DAX1 inh confirm,SF1 AF2mut Luc,hgDAF12 ag,LXRb DAF12 ctr,others
CCOC(=O)Cc1c(C)c2c(C)nn(-c3ccccc3)c2oc1=O,–,–,–,–,–,–,·,·,·,·,
O=c1[nH]c(=O)n(C2CC(O)C(CO)O2)cc1I (configuration not stated),–,–,15,·,13,–,23,9.3,16,–,
Cc1ccc(C(=O)Nc2ccc(N3CCN(S(C)(=O)=O)CC3)cc2)cc1C,·,–,–,–,–,–,·,·,·,·,
O=C(CCCCCN1C(=O)c2ccccc2C1=O)Nc1ccccc1,–,–,–,–,–,–,·,·,·,·,
CCn1c(C)cc(C=C2C(=O)c3ccccc3C2=O)c1C,–,17,18,·,5.6,4.4,15,8.0,15,–,LXR ag=–;hcDAF12 conf=15
O=C(OCC(=O)N1CCc2ccccc21)c1ccccc1[N+](=O)[O-],–,7.5,18,–,7.1,2.6,17,9.6,17,–,LXR ag=–;hcDAF12 conf=8.4
CN(CCC#N)c1ccc(/C=C(\C#N)c2ccccn2)cc1,–,17,23,–,5.7,2.1,12,–,15,–,LXR ag=–;hcDAF12 conf=–
Cc1cc(NC(=O)c2ccc3nccnc3c2)ccc1Br,–,–,16,64,5.6,–,7.6,4.7,15,–,
Cc1nc(N2CCN(Cc3ccccc3)CC2)nc2c1CCC2,–,–,–,–,–,–,·,·,·,·,
Cc1cc(C)c2cccc(N)c2n1,–,–,–,–,–,–,·,·,·,·,
COc1ccc(-c2cc3nc(C)cc(N)n3n2)cc1,–,15,20,–,5.4,2.4,18,8.9,19,–,LXR ag=–;hcDAF12 conf=13
COc1ccc(C2=NN3C(C2)c2ccccc2OC32C(=O)N(C)c3ccccc32)cc1 (configuration not stated),–,12,17,–,6.6,2.4,4.0,4.8,22,–,LXR ag=–;hcDAF12 conf=–
C/C(=N/NC(=O)c1ccccn1)c1ccco1,–,–,13,–,5.5,–,8.1,4.0,13,–,
